Laboratory results reported in PubChem BioAssay (NCATS).
Records with an inconclusive call do not appear. Active and inactive are the calls of the source. Calls come from the whole dose curve; as a rule, active = well fitted cell-killing curve with a large enough effect; inconclusive = small, poorly fitted or top-dose-only effect, or effect the other way; inactive = flat fitted curve, though single readings scatter.

test system: PA-1; assay: Primary qHTS to identify gynecologic anti-cancer compounds using libraries of approved drugs and bioactive compounds (AID 1345084); conditions: Gynecologic cancer cell panel viability, ATPlite luminescence, 48 h; series mostly up to 57.5 µM; activity change, negative = cytotoxicity: at the top concentration; note: nearly all actives have a fitted effect of over 55% in size
How it was run: (§1)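 48 h compound exposure at 37 C, 5% CO2; five-point qHTS. ATPlite luminescence readout of cell ATP.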
% is set by controls: 0 for no effect and ±100 for the full control effect; potency is the fitted concentration of half-maximal effect.

SMILES | activity change, negative = cytotoxicity | Potency
N#Cc1cccc(C(=O)Nc2cc(-c3ccccc3)nn2-c2ccccc2)c1 | 14.2% (inactive) | –
O=C(Nc1ccc(C(F)(F)F)cn1)N1CCN(c2ncccc2C(F)(F)F)CC1 | -7.94% (inactive) | –
O=C(Nc1ccccc1C(=O)NC1CCCCNC1=O)c1cc2ccccc2s1 (stereo not drawn) | 8.4% (inactive) | –
CCCCCCOC(=O)/N=C(\N)c1ccc(NCc2nc3cc(C(=O)N(CCC(=O)OCC)c4ccccn4)ccc3n2C)cc1 | 3.11% (inactive) | –
CC[C@H]1CN(c2nc(N)c(C(N)=O)nc2Cl)CCN1C1CCN(Cc2ccc(Cl)cc2)CC1 | 3.67% (inactive) | –
CC(C)=CCc1cc2c(cc1O)OC[C@H]1c3ccc(O)cc3O[C@@H]21 | -7.92% [at 38.5 µM] (inactive) | –
Cc1c(C(=O)NCc2cccnc2)nn(-c2ccc(Cl)cc2Cl)c1-c1ccc(Cl)cc1 | -1.8% (inactive) | –
C=C1C(OC2OC(CO)C(O)C(O)C2O)CC2C(C)(C)C(O)CCC2(C)C1CC/C(C)=C\COC(=O)CC(=O)O (stereo not drawn) | -2.63% [at 25.3 µM] (inactive) | –
C=CC1(C)CC(O)C(C(=C)C(=O)OC)C(O)C1C(=C)CO (stereo not drawn) | -14.6% (inactive) | –
Cn1cc(-c2ccc(F)c(C(F)(F)F)c2)nc1C1CCN(c2ncnc3[nH]ncc23)CC1 | -1.25% [at 25.3 µM] (inactive) | –
Cc1ccccc1CN1CCn2c1nc1c(c2=O)CN(Cc2ccccc2)CC1 | -0.438% (inactive) | –
Cc1cc(-c2ncc(-c3cccnc3)cc2/C=C/c2ccccc2)cnc1-c1cccnc1 | 1.43% (inactive) | –
Cc1cnn(-c2ccccc2)c1NC(=O)COCc1ccccc1 | -13.3% (inactive) | –
OC(CC1c2ccccc2-c2cncn21)C1CCCCC1 (stereo not drawn) | -6.28% (inactive) | –
Nc1nc2c(s1)CCN(Cc1ccc(Cl)cc1)CC2 | 8.44% (inactive) | –
COc1ccc(CCN(C)CCCOc2nsc(-c3ccccc3)n2)cc1OC | -7.48% (inactive) | –
COc1cc(O)cc(OC2OC(CO)C(O)C(O)C2O)c1 (stereo not drawn) | 9.08% (inactive) | –
Cc1cc(C)cc(-c2cnc3cc(Cl)c(-c4cccc(O)c4)cc3c2OCCCN)c1 | -9% (inactive) | –
N[C@@H]1c2cccnc2[C@H](OC(=O)N2CCC(n3c(=O)[nH]c4ncccc43)CC2)CC[C@H]1c1cccc(F)c1F | 11.5% (inactive) | –
CNCc1cc(-c2ccccc2F)n(S(=O)(=O)c2cccnc2)c1 | -1.07% (inactive) | –

SMILES | activity change, negative = cytotoxicity | Potency
COc1c2c(c(C)c3c1C(=O)OC3)O[C@@]1(C)C[C@@H](OC(C)=O)[C@]34O[C@](OC)(CC[C@]3(C)[C@H]1C2)OC4(C)C | -1.55% [at 25.3 µM] (inactive) | –
O=C(N[C@H](Cc1cscn1)C(=O)N[C@@H](CC1CCCCC1)[C@@H](O)[C@@H](O)C1CC1)c1nc2ccccc2[nH]1 | 9.35% (inactive) | –
O=C(COc1ccc2ccccc2c1Br)Nc1cccnc1 | -1.41% (inactive) | –
C=C(CCC1C(C)(O)CCC2C(C)(C)C(O)CCC12C)C(O)CO (stereo not drawn) | -3.26% [at 38.5 µM] (inactive) | –
C=CCC1=C[C@]2(OC)[C@H](C)[C@@H](c3ccc4c(c3)OCO4)O[C@]2(OC)CC1=O | 2.33% [at 38.5 µM] (inactive) | –
C[C@H]1CC[C@@]2(OC1)O[C@H]1CC3[C@@H]4CC[C@@H]5C[C@@H](O[C@@H]6O[C@H](CO)[C@@H](O[C@@H]7O[C@H](CO[C@@H]8OC[C@@H](O)[C@H](O)[C@H]8O)[C@@H](O[C@@H]8O[C@H](CO)[C@H](O)[C@H](O)[C@H]8O)[C@H](O)[C@H]7O)[C@H](O)[C@H]6O)CC[C@]5(C)C4CC[C@]3(C)[C@H]1[C@@H]2C (stereo partly drawn) | -0.202% [at 11.6 µM] (inactive) | –
C[C@@H](NC(=O)C(=O)c1c[nH]c2ccc([N+](=O)[O-])cc12)c1ccccc1 | 1.25% (inactive) | –
Cc1[nH]c2ccccc2c1CCNC(=O)c1cccs1 | 0.546% (inactive) | –
C#CCCCn1cc(-c2cccc3c2N[C@H](C)CC(=O)N3)cn1 | – | 7.08 µM (active)
O=C(NC1CCC1)c1ccc(C#Cc2cccc(F)c2)nc1 | 4.33% (inactive) | –
O=C(O)c1cccc(-c2ccc(-c3cn(C(=O)N4CCCCC4Cc4ccccc4)nn3)cc2)c1 (stereo not drawn) | -2.57% (inactive) | –
COC1C(OC(=O)/C=C/C=C/C=C/C=C/C(=O)O)CCC2(CO2)C1C1(C)OC1CC=C(C)C (stereo not drawn) | -1.01% [at 25.3 µM] (inactive) | –
Cc1cc2c(cc1N1C(=O)c3cccc4c(CCCO)ccc(c34)C1=O)n(C)c(=O)n2C | -43.6% [at 25.3 µM] (inactive) | –
O=C(NCC(=O)N1CCCC1)Nc1ccc2cnccc2c1 | -22.7% (inactive) | –
CC(C)(C)c1ccc(C(=O)Nc2cn3cc(-n4ccnc4)ccc3n2)cc1 | -0.517% (inactive) | –
O=S1(=O)CCN(Cc2cc(NCC3CCOCC3)c3[nH]c(-c4ccccc4)cc3c2)CC1 | -13.2% (inactive) | –
NS(=O)(=O)c1ccc(N2N=C(c3ccccc3)CC2c2ccccc2)cc1 (stereo not drawn) | 2.55% (inactive) | –
CCc1ccccc1OC[C@@H](O)CN[C@H]1CCCc2ccccc21 | 2.81% (inactive) | –
C=C1/C(=C/C=C2\CCC[C@]3(C)[C@@H]([C@H](C)/C=C/[C@H](O)C4CC4)CC[C@@H]23)C[C@@H](O)C[C@@H]1O | 22.1% (inactive) | –

test system: SKOV3; assay: as above; conditions: Gynecologic cancer cell panel viability, ATPlite luminescence, 48 h; series mostly up to 57.5 µM; activity change, negative = cytotoxicity: at the top concentration
How it was run: as §1

SMILES | activity change, negative = cytotoxicity
N#Cc1cccc(C(=O)Nc2cc(-c3ccccc3)nn2-c2ccccc2)c1 | -7.29% (inactive)
O=C(Nc1ccc(C(F)(F)F)cn1)N1CCN(c2ncccc2C(F)(F)F)CC1 | 6.76% (inactive)
O=C(Nc1ccccc1C(=O)NC1CCCCNC1=O)c1cc2ccccc2s1 (stereo not drawn) | 4.02% (inactive)
CCCCCCOC(=O)/N=C(\N)c1ccc(NCc2nc3cc(C(=O)N(CCC(=O)OCC)c4ccccn4)ccc3n2C)cc1 | -1.31% (inactive)
CC[C@H]1CN(c2nc(N)c(C(N)=O)nc2Cl)CCN1C1CCN(Cc2ccc(Cl)cc2)CC1 | 19.2% (inactive)
CC(C)=CCc1cc2c(cc1O)OC[C@H]1c3ccc(O)cc3O[C@@H]21 | -16.5% [at 38.5 µM] (inactive)
Cc1c(C(=O)NCc2cccnc2)nn(-c2ccc(Cl)cc2Cl)c1-c1ccc(Cl)cc1 | -3.87% (inactive)
C=C1C(OC2OC(CO)C(O)C(O)C2O)CC2C(C)(C)C(O)CCC2(C)C1CC/C(C)=C\COC(=O)CC(=O)O (stereo not drawn) | -21.3% [at 25.3 µM] (inactive)
C=CC1(C)CC(O)C(C(=C)C(=O)OC)C(O)C1C(=C)CO (stereo not drawn) | -22.6% (inactive)
Cn1cc(-c2ccc(F)c(C(F)(F)F)c2)nc1C1CCN(c2ncnc3[nH]ncc23)CC1 | -4.21% [at 25.3 µM] (inactive)
Cc1ccccc1CN1CCn2c1nc1c(c2=O)CN(Cc2ccccc2)CC1 | 9.56% (inactive)
Cc1cc(-c2ncc(-c3cccnc3)cc2/C=C/c2ccccc2)cnc1-c1cccnc1 | -5.99% (inactive)
Cc1cnn(-c2ccccc2)c1NC(=O)COCc1ccccc1 | 9.13% (inactive)
OC(CC1c2ccccc2-c2cncn21)C1CCCCC1 (stereo not drawn) | -20.9% (inactive)
Nc1nc2c(s1)CCN(Cc1ccc(Cl)cc1)CC2 | 8.04% (inactive)
COc1ccc(CCN(C)CCCOc2nsc(-c3ccccc3)n2)cc1OC | 2.03% (inactive)
COc1cc(O)cc(OC2OC(CO)C(O)C(O)C2O)c1 (stereo not drawn) | 20.7% (inactive)
Cc1cc(C)cc(-c2cnc3cc(Cl)c(-c4cccc(O)c4)cc3c2OCCCN)c1 | -29.4% (inactive)
N[C@@H]1c2cccnc2[C@H](OC(=O)N2CCC(n3c(=O)[nH]c4ncccc43)CC2)CC[C@H]1c1cccc(F)c1F | -13.5% (inactive)
CNCc1cc(-c2ccccc2F)n(S(=O)(=O)c2cccnc2)c1 | 15% (inactive)

SMILES | activity change, negative = cytotoxicity
COc1c2c(c(C)c3c1C(=O)OC3)O[C@@]1(C)C[C@@H](OC(C)=O)[C@]34O[C@](OC)(CC[C@]3(C)[C@H]1C2)OC4(C)C | 20.6% [at 25.3 µM] (inactive)
O=C(N[C@H](Cc1cscn1)C(=O)N[C@@H](CC1CCCCC1)[C@@H](O)[C@@H](O)C1CC1)c1nc2ccccc2[nH]1 | 1.3% (inactive)
O=C(COc1ccc2ccccc2c1Br)Nc1cccnc1 | -2.72% (inactive)
C=C(CCC1C(C)(O)CCC2C(C)(C)C(O)CCC12C)C(O)CO (stereo not drawn) | -0.0574% [at 38.5 µM] (inactive)
C=CCC1=C[C@]2(OC)[C@H](C)[C@@H](c3ccc4c(c3)OCO4)O[C@]2(OC)CC1=O | 0.376% [at 38.5 µM] (inactive)
C[C@H]1CC[C@@]2(OC1)O[C@H]1CC3[C@@H]4CC[C@@H]5C[C@@H](O[C@@H]6O[C@H](CO)[C@@H](O[C@@H]7O[C@H](CO[C@@H]8OC[C@@H](O)[C@H](O)[C@H]8O)[C@@H](O[C@@H]8O[C@H](CO)[C@H](O)[C@H](O)[C@H]8O)[C@H](O)[C@H]7O)[C@H](O)[C@H]6O)CC[C@]5(C)C4CC[C@]3(C)[C@H]1[C@@H]2C (stereo partly drawn) | 11% [at 11.6 µM] (inactive)
C[C@@H](NC(=O)C(=O)c1c[nH]c2ccc([N+](=O)[O-])cc12)c1ccccc1 | -2.52% (inactive)
Cc1[nH]c2ccccc2c1CCNC(=O)c1cccs1 | 7.95% (inactive)
C#CCCCn1cc(-c2cccc3c2N[C@H](C)CC(=O)N3)cn1 | -2.85% (inactive)
O=C(NC1CCC1)c1ccc(C#Cc2cccc(F)c2)nc1 | 5.77% (inactive)
O=C(O)c1cccc(-c2ccc(-c3cn(C(=O)N4CCCCC4Cc4ccccc4)nn3)cc2)c1 (stereo not drawn) | 11.4% (inactive)
COC1C(OC(=O)/C=C/C=C/C=C/C=C/C(=O)O)CCC2(CO2)C1C1(C)OC1CC=C(C)C (stereo not drawn) | -1.97% [at 25.3 µM] (inactive)
Cc1cc2c(cc1N1C(=O)c3cccc4c(CCCO)ccc(c34)C1=O)n(C)c(=O)n2C | -25.4% [at 25.3 µM] (inactive)
O=C(NCC(=O)N1CCCC1)Nc1ccc2cnccc2c1 | 0% (inactive)
CC(C)(C)c1ccc(C(=O)Nc2cn3cc(-n4ccnc4)ccc3n2)cc1 | -31.5% (inactive)
O=S1(=O)CCN(Cc2cc(NCC3CCOCC3)c3[nH]c(-c4ccccc4)cc3c2)CC1 | -21.9% (inactive)
NS(=O)(=O)c1ccc(N2N=C(c3ccccc3)CC2c2ccccc2)cc1 (stereo not drawn) | 11.5% (inactive)
CCc1ccccc1OC[C@@H](O)CN[C@H]1CCCc2ccccc21 | 0% (inactive)
C=C1/C(=C/C=C2\CCC[C@]3(C)[C@@H]([C@H](C)/C=C/[C@H](O)C4CC4)CC[C@@H]23)C[C@@H](O)C[C@@H]1O | 16.4% (inactive)
